This note sets out measurements from paper PMC4336329 (PLoS ONE, 2015).

SMILES strings stand for the structures. Among all 310,000 compounds or so, about 2,200 (0.71%) showed an effect of 50% or more. The effect is printed as a negative number. The entries come from a sample that favours strong results as a whole.

In the assay the target is human ether-à-go-go-related gene (hERG) potassium channel (human, UniProt Q12809). The assay can be described thus: primary screen, population patch clamp on CHO cells stably expressing hERG; higher = less effect of the substance.
human ether-à-go-go-related gene (hERG) potassium channel, sequence (Q12809 whole entry, looked up): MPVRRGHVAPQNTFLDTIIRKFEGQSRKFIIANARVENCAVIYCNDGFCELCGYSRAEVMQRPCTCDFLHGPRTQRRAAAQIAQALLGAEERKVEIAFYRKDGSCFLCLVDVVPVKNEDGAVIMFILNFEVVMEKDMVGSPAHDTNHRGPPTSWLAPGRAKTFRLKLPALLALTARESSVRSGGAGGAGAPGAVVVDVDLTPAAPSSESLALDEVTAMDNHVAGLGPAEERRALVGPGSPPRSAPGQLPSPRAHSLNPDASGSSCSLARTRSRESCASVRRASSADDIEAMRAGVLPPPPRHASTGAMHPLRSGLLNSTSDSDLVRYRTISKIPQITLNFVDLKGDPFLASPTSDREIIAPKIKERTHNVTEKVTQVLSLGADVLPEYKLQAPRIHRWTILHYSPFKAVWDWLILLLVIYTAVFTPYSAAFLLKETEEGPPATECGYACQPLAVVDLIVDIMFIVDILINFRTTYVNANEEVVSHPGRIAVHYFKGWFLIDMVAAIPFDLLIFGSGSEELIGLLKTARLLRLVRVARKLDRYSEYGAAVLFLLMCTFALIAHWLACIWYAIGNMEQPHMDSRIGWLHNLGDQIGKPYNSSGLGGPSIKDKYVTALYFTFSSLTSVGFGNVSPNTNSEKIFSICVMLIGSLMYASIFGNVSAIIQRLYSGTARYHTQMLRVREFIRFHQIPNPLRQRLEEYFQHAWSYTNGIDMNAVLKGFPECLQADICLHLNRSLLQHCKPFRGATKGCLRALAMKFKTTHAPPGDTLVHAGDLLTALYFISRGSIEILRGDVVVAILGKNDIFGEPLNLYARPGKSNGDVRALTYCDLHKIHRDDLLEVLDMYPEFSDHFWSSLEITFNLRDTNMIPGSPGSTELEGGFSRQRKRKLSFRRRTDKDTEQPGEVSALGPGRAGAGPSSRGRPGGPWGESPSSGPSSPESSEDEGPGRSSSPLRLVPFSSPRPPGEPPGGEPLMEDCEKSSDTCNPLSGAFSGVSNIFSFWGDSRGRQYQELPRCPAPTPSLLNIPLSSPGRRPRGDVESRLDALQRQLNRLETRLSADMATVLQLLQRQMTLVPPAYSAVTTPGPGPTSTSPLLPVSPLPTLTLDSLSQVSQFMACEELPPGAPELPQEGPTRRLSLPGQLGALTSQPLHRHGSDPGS
`Cc1ccccc1CC1(CO)CCCN(C(=O)c2cc(Cl)ccc2F)C1` (stereo not drawn): the “hERG current change (%, negative = inhibition) at 1uM” value came out at 14.5%. With `c1ccc(-c2nc(N3CCOCC3)c3ccccc3n2)nc1`, the “hERG current change (%, negative = inhibition) at 1uM” value was found to be 5.13%.

Regarding `N#Cc1ccc(C(=O)Nc2cc(-c3ccccc3)nn2-c2ccccc2)cc1`, the “hERG current change (%, negative = inhibition) at 1uM” value is 0.56%. In the case of `O=C(CSc1nnc(-c2cccnc2)n1Cc1ccco1)NCc1ccc2c(c1)OCO2` it was -20.4%; in that of `CCCc1ccc2c(N)c(C#N)sc2n1`, 1.34%. Consider `N=c1c(C(=O)NCc2ccc3c(c2)OCO3)cc2c(=O)n3ccccc3nc2n1CC1CCCO1` (stereo not drawn), for which the “hERG current change (%, negative = inhibition) at 1uM” value is reported as -84.2%.

In the case of `CCC(=O)Nc1ccc(NC(=S)NC(=O)/C=C/c2ccco2)cc1`, the “hERG current change (%, negative = inhibition) at 1uM” value was determined as 6%. Regarding `N#Cc1ccc(NC(=O)COC(=O)CSc2nnc(-c3ccc(Cl)cc3)o2)cc1`, the “hERG current change (%, negative = inhibition) at 1uM” value came to 6.91%.

`CC1=CC(=O)C=C(C)C1=NOc1ccc([N+](=O)[O-])cc1`: the “hERG current change (%, negative = inhibition) at 1uM” value was determined as -11.7%.

For the compound `O=S(=O)(Nc1cc(Sc2cccc3cccnc23)c(O)c2ccccc12)c1ccc(F)cc1`, the “hERG current change (%, negative = inhibition) at 1uM” value is 13.4%.

As for `CCNc1nnc(-c2ccc(C)cc2)o1`, the “hERG current change (%, negative = inhibition) at 1uM” value is 9.37%. In the case of `O=C(O)C(=O)O.O=C(c1ccccc1)c1ccc(OCCOCCN2CCN(Cc3ccccc3)CC2)cc1` it was -82.8%; in that of `COc1cccc(NC(=O)CSc2nnc(-c3ccoc3C)n2-c2ccccc2)c1`, -17.5%. For `Cc1ccccc1OCC(=O)OCC(=O)c1ccc[nH]1`, the “hERG current change (%, negative = inhibition) at 1uM” value is recorded as 10.2%. Turning to `O=C(Nc1ccnn1C1CCN(CCCc2ccccc2)CC1)c1ccccc1`, the “hERG current change (%, negative = inhibition) at 1uM” value is reported as -70.9%. Take `CC(C)[C@H]1CN=C2N(CCNC(=O)CCC3CCCCC3)[C@H](Cc3ccc(O)cc3)CN21`: the “hERG current change (%, negative = inhibition) at 1uM” value is on record as -2.53%. For the compound `Cc1ccccc1CNC1CCCCC1.Cl`, the “hERG current change (%, negative = inhibition) at 1uM” value was 2.15%.

On to `O=C(Nc1ccccc1)OCCOc1ccc(Br)cc1`, for which the “hERG current change (%, negative = inhibition) at 1uM” value worked out at 11.2%. For `COc1ccc(C(=O)C2CCCN(Cc3ccc(C)s3)C2)c(OC)c1` (stereo not drawn), the “hERG current change (%, negative = inhibition) at 1uM” value was determined as -2.87%. In the case of `COc1cc2c(cc1OC)CN(Cc1cc(=O)n3c(-c4ccccc4)csc3n1)CC2`, the “hERG current change (%, negative = inhibition) at 1uM” value worked out at 14.9%. Then `CCOC(=O)/C(C#N)=C1/C=CN(c2ccccc2)C=N1`, with 7.43%. For `CCN1CCN(c2ccc(S(=O)(=O)N3CCOCC3)cc2NC(=O)/C=C/c2ccc(C)cc2)CC1`, the “hERG current change (%, negative = inhibition) at 1uM” value was determined as -4.67%. For `Cc1ccc(C)c(NC(=O)C2CC(O)CN2C(=O)OCc2ccccc2)c1` (stereo not drawn), the “hERG current change (%, negative = inhibition) at 1uM” value is on record as 2.34%. As to `Cn1c(C(=O)NC2CCCCC2)cc2c(=O)n3ccccc3nc21`, the “hERG current change (%, negative = inhibition) at 1uM” value is 13.4%. Consider `O=Cc1c(NCCc2ccc(F)cc2)c2ccccc2[nH]c1=O`, for which the “hERG current change (%, negative = inhibition) at 1uM” value was found to be 4.06%. As for `Cc1occc1C(=O)NC1CCCN(Cc2ccc(CC(C)C)cc2)C1` (stereo not drawn), the “hERG current change (%, negative = inhibition) at 1uM” value is 6.64%. In the case of `CCc1ccc(NC(=O)C(=O)NCCN2CCN(Cc3ccc([N+](=O)[O-])cc3)CC2)cc1` it was -67.4%. `CCOC(=O)CSc1nnc(CSc2nc3ccccc3s2)n1C`: the “hERG current change (%, negative = inhibition) at 1uM” value is recorded as 6.96%. Turning to `CCOC(=O)C1(Cc2cccc(OC)c2)CCN(Cc2ccc(C)s2)CC1`, the “hERG current change (%, negative = inhibition) at 1uM” value is given as -53.1%.

Consider `O=Cc1cc([N+](=O)[O-])ccc1N1CCN(Cc2ccc3c(c2)OCO3)CC1`, for which the “hERG current change (%, negative = inhibition) at 1uM” value is reported as -66.7%. Turning to `COc1cccc(NC(=O)CN2CCN(CC(=O)Nc3ccccc3Cl)CC2)c1`, the “hERG current change (%, negative = inhibition) at 1uM” value turned out to be -21.1%.

Regarding `N#Cc1ccc(Cn2ccnc2C(=O)Nc2ccccc2)cc1`, the “hERG current change (%, negative = inhibition) at 1uM” value is -86.8%. Then `CC1CCCCC1NC(=O)COC(=O)c1ccc(N(C)C)cc1` (stereo not drawn), with 9.14%; and `CN(C)c1ccc(NC(=O)CN2CCN(CC(=O)Nc3ccc(F)cc3)CC2)cc1`, with -61.1%; and `COc1ccccc1C(=O)Nc1ccnn1C1CCN(C(C)CSC)CC1` (stereo not drawn), with -10.6%.

For `O=C(NCc1ccccn1)/C(=N/O)c1ccccc1`, the “hERG current change (%, negative = inhibition) at 1uM” value is 9.34%. As for `CCOC(=O)N1CCN(S(=O)(=O)c2ccc(C(=O)Nc3nnc(C)o3)cc2)CC1`, the “hERG current change (%, negative = inhibition) at 1uM” value was 7.3%. With `Cc1ccc(-n2c(SCC3CNC(=O)O3)nnc2-c2ccccc2)cc1C` (stereo not drawn), the “hERG current change (%, negative = inhibition) at 1uM” value was found to be 0.305%. For `Cc1cc(C)n2c(SCC(=O)NC3CCCC(C)C3C)nnc2n1` (stereo not drawn), the “hERG current change (%, negative = inhibition) at 1uM” value amounted to 12.4%. In the case of `CCOc1ccc(NC(=O)CN(C)C(=O)CSCc2ccc(C)cc2)cc1OCC` it was -1.27%; in that of `CN(CC1CCN(CCc2cccc(C(F)(F)F)c2)CC1)C(=O)c1ccc(F)cc1F`, -35.9%; in that of `CN1CCN(c2nc(-c3cccs3)nc3ccccc23)CC1`, -55%. On to `CCc1noc(C)c1C(=O)Nc1sc(C(=O)N(C)C)c(C)c1C(=O)OC`, for which the “hERG current change (%, negative = inhibition) at 1uM” value was -6.16%.

With `N#Cc1cc2c(=O)n3ccccc3nc2n(Cc2cccnc2)c1=O`, the “hERG current change (%, negative = inhibition) at 1uM” value came out at 2.54%. For `COc1ccc(OC)c(/C=N/N(C)c2ccccc2)c1`, the “hERG current change (%, negative = inhibition) at 1uM” value was 12.4%.
